# Compounds without any hit were thinned out: in the full panel of roughly 83,000, 20% have a hit.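 Growth was measured after 48 h exposure to one concentration of compound in 96-well plates. Values under 10 count as active.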 A number with no mark means an inactive call. The source made the active and inactive calls.
# How the values were obtained:
# Test in all cases: NCI-60 one-dose screen, 48 h (100 = growth as untreated, 0 = no growth, -100 = all killed)
# Settings in all cases: 10 µM unless noted
# [1] = system: SR leukemia
# [2] = system: RPMI-8226 leukemia
# [3] = system: OVCAR-8 ovarian
# [4] = system: OVCAR-5 ovarian
# [5] = system: OVCAR-4 ovarian
# [6] = system: SK-OV-3 ovarian
# [7] = system: IGROV1 ovarian
# [8] = system: OVCAR-3 ovarian
# [9] = system: HS 578T breast
# [10] = system: NCI/ADR-RES ovarian
SMILES,growth [1],growth [2],growth [3],growth [4],growth [5],growth [6],growth [7],growth [8],growth [9],growth [10]
ClC1=C(Br)C(Br)(Br)C(=C(Br)Br)C1(Br)Br,44%,73.1%,85.1%,110%,99.1%,118%,102%,75%,103%,110%
CNC(=O)c1cncc(Cn2nc(C)c(NC(=O)c3ccc(COc4ccc(C(F)(F)F)cc4C)cc3)c2C)c1,25%,42.7%,55%,98.1%,43.5%,76.7%,62.7%,41%,92.7%,96.4%
CCN1CCN(CCNc2nccc(-c3c(-c4cccc(OC)c4)nc4occn34)n2)S1(=O)=O,96.3%,96.2%,99.3%,130%,114%,92%,79.9%,107%,114%,109%
CC(=O)Nc1cccc(-c2ccc3c(c2)NC(=O)/C3=C\c2ccc[nH]2)c1,9.65% (active),15.8%,56.4%,38.4%,53.1%,48.8%,43.4%,69.6%,64.6%,49.6%
N=C(N)c1ccc(OCCCCCCCCCCOc2ccc(C(=N)N)cc2)cc1,-60.4% (active),-59.8% (active),-74.5% (active),-91.5% (active),-95.8% (active),-91.4% (active),-80.7% (active),-92.4% (active),-56.9% (active),87.1%
COc1ccc(N2CCN(c3ccc(NC4=C(Cl)C(=O)c5ncccc5C4=O)cc3)CC2)cc1,12.9%,35.5%,32.9%,84.4%,28.8%,75.9%,-49.7% (active),-3.66% (active),36.3%,83%
N/C(=N\C(N)=N\c1nc2ccccc2s1)c1cnccn1,0% (active),13.3%,28.1%,60.1%,14.9%,12.9%,-1.19% (active),3.95% (active),49%,61.7%
C=C1C(=O)O[C@H]2[C@H]1CC/C(CNC(=O)c1cccc3ccccc13)=C\CC[C@@]1(C)O[C@@H]21,16.5%,2.93% (active),43.5%,68.8%,63.2%,110%,31.3%,24.8%,69.9%,80.9%
NC(=NCCCOc1ccc(F)cc1)Nc1ccc(Cl)cc1,72%,85.3%,90.1%,54.5%,46%,75.6%,30.9%,89.6%,81.9%,77.3%
N#Cc1cc(-c2nc3ccccc3s2)c(=O)n(NS(=O)(=O)c2ccccc2)c1N,108%,103%,106%,102%,107%,90.3%,98.7%,114%,101%,105%
O=C(O)c1ccc(NCc2cn(-c3ccc(C(F)(F)F)cc3)nc2-c2ccc(C(=O)O)cc2)cc1,97.3%,112%,103%,103%,111%,113%,106%,115%,107%,104%
Cc1ccccc1NS(=O)(=O)c1cccc(C(=O)Nc2ccc(Br)cc2)c1,45.2% [25 µM],33.6% [25 µM],40.5% [25 µM],76.7% [25 µM],36.5% [25 µM],46.3% [25 µM],40.5% [25 µM],47.3% [25 µM],59.1% [25 µM],19.1% [25 µM]
Oc1ccc(C(c2ccc(O)cc2)c2ccc(Br)cn2)cc1,104%,119%,2.17% (active),78.4%,-38.1% (active),65.4%,11.8%,-37.4% (active),-35.6% (active),-38.7% (active)
O=C(C1CCC1)N1N=C(c2ccc(-n3ccc(C(F)(F)F)n3)cc2)CC1c1ccc[nH]1 (stereo not given),81.9%,63.2%,95.4%,94.8%,112%,133%,99.6%,107%,101%,95.5%
COC(=O)C(OC(C)=O)C(OC(C)=O)c1ccc(OC)c(OC)c1 (stereo not given),90.9%,103%,103%,108%,94.2%,110%,114%,104%,110%,94.1%
NS(=O)(=O)c1ccc(CCn2c(SCC(=O)c3ccc(Cl)cc3)nc3ccccc3c2=O)cc1,100%,107%,107%,108%,103%,107%,107%,109%,101%,98.6%
COc1ccc(C(=O)c2cc(OC)c(OC)c(OC)c2)cc1O,7.02% (active),12.7%,14.1%,31.8%,30.6%,37.2%,16.2%,-6.73% (active),28.8%,-32.3% (active)
COc1ccccc1NS(=O)(=O)c1cccc(C(=O)Nc2ccc(Br)cc2)c1,50.4%,38.4%,57.6%,68.9%,35.3%,44.1%,46.6%,45.8%,73.8%,27.6%
C/C(=N\Nc1cc(C)nc2ccc(Br)cc12)c1ccc([N+](=O)[O-])cc1,1.78% (active),27.5%,50.8%,111%,47%,84.1%,53.4%,26.8%,96.8%,81.1%
COc1cccc(-c2cc(C(=O)Nc3ccc(/C=C/c4ccc(OC5CCN(C)CC5)cc4)cc3)ccc2OC)c1,-44.4% (active),-32.7% (active),-38.8% (active),25.2%,-56.5% (active),109%,-56.3% (active),-82.9% (active),-22.9% (active),-11.2% (active)
CN(C)c1ccc(Nc2c3ccccc3nc3cc(NC(=O)CCN4CCCC4)ccc23)cc1,-19.3% (active),-35.5% (active),4.51% (active),11.5%,-17.9% (active),16.6%,1.29% (active),-38.6% (active),19.8%,58.3%
Cc1cc2nc3c4cc(C=O)ccc4n(CCN(C)C)c3nc2cc1C,3.27% (active),-22.6% (active),17.6%,22.5%,23.8%,26.8%,5.83% (active),22.7%,51.6%,18.5%
O=C1c2cccc3c(-c4ccc5c(c4)ncn5C4CCCCC4)ccc(c23)C(=O)N1CCO,84.7%,66.3%,83.2%,110%,86%,109%,96.2%,88.9%,94.7%,89.1%
O=C(CCN1CCCC1)Nc1ccc2c(NCCCCc3ccccc3)c3ccccc3nc2c1,-29% (active),-42.7% (active),1.13% (active),7.16% (active),-74.6% (active),53.9%,-18.1% (active),-82.6% (active),-9.34% (active),80.8%
Fc1ccc2c(-c3cncn3CCc3ccccc3)c[nH]c2c1,96.3%,72.7%,97.7%,92.9%,60.7%,97.6%,77.4%,85.7%,67.3%,95.1%
COc1ccc(C(=O)c2cc(C)c(OC)c(C)c2)c(OC)c1OC(=O)C(Cl)Cl,16%,23.4%,10.1%,45.2%,46.7%,-2.06% (active),22.3%,-4.52% (active),20.5%,-3.92% (active)
S=c1cc(S)c2cc(Br)ccc2[nH]1,94.1%,96.7%,91.5%,114%,92.6%,98.6%,89.5%,100%,109%,101%

# Source: PubChem BioAssay (NCI)
